Test results from ChEMBL document CHEMBL5308504, “Tm Shift (DSF) assay results for EUbOPEN Chemogenomics Library” (2023).
Several values for one entry are separate records, joined by “and”; a condition that tells them apart may be missing. Equal entries are not always repeated.

Legend:
Conditions in all cases: Compound concentration 20.0 uM, Protein concentration 2.0 uM, Result type QC Liability
[1] = target: Tyrosine-protein kinase ABL1 (Homo sapiens) (UniProt P00519)
[2] = target: Cyclin-dependent kinase 2 (Homo sapiens) (UniProt P24941)
[3] = target: Casein kinase I isoform delta (Homo sapiens) (UniProt P48730)
Casein kinase I isoform delta (Homo sapiens), sequence (P48730 whole entry, looked up, canonical isoform): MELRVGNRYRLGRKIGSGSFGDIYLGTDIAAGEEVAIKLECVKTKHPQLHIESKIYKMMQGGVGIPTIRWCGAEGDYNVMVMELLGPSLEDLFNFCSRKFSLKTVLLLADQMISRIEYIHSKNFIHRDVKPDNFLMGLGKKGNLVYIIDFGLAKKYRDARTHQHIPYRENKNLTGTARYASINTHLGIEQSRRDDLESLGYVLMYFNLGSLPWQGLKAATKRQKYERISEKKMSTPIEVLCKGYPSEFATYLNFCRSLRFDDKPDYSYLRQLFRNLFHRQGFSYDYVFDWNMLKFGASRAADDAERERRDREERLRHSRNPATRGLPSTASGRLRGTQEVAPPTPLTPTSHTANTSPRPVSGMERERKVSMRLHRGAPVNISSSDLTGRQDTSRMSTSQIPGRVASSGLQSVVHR

[4] = target: Glycogen synthase kinase-3 beta (Homo sapiens) (UniProt P49841)
Glycogen synthase kinase-3 beta (Homo sapiens), sequence (P49841 whole entry, looked up): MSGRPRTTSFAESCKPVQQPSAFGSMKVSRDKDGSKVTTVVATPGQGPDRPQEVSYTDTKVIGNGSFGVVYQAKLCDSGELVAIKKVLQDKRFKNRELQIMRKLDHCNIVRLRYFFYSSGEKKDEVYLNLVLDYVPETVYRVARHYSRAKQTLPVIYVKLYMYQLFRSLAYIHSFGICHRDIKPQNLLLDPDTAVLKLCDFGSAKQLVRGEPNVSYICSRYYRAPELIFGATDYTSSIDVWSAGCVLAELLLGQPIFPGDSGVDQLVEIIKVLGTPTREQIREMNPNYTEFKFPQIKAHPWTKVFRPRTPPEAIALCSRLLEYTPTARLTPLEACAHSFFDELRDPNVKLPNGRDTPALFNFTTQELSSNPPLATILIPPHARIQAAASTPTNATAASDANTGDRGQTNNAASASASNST

[5] = target: Mitogen-activated protein kinase 1 (Homo sapiens) (UniProt P28482)
Mitogen-activated protein kinase 1 (Homo sapiens), sequence (P28482 whole entry): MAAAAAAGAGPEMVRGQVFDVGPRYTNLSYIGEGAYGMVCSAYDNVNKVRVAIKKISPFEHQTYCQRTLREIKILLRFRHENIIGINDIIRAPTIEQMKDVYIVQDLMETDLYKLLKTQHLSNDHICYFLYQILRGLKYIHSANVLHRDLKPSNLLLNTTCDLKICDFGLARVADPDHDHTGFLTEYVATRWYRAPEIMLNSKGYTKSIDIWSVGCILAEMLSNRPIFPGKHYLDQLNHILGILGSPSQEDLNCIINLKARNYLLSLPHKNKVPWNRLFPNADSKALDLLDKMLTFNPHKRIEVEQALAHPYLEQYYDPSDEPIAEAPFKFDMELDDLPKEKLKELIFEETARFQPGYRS

[6] = target: T1, Aurora kinase A (Homo sapiens) (UniProt O14965)
T1 sequence (whole entry): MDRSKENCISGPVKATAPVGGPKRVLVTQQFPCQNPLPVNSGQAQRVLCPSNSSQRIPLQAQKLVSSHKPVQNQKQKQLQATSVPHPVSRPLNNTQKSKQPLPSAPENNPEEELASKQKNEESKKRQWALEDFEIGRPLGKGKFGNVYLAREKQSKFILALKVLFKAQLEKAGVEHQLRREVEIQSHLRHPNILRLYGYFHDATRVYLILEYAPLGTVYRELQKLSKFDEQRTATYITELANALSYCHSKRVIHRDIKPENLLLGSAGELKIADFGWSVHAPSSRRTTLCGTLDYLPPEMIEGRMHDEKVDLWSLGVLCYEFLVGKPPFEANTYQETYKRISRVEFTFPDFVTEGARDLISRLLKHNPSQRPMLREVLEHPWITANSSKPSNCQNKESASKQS

Tyrosine-protein kinase ABL1 (Homo sapiens), sequence (P00519 whole entry): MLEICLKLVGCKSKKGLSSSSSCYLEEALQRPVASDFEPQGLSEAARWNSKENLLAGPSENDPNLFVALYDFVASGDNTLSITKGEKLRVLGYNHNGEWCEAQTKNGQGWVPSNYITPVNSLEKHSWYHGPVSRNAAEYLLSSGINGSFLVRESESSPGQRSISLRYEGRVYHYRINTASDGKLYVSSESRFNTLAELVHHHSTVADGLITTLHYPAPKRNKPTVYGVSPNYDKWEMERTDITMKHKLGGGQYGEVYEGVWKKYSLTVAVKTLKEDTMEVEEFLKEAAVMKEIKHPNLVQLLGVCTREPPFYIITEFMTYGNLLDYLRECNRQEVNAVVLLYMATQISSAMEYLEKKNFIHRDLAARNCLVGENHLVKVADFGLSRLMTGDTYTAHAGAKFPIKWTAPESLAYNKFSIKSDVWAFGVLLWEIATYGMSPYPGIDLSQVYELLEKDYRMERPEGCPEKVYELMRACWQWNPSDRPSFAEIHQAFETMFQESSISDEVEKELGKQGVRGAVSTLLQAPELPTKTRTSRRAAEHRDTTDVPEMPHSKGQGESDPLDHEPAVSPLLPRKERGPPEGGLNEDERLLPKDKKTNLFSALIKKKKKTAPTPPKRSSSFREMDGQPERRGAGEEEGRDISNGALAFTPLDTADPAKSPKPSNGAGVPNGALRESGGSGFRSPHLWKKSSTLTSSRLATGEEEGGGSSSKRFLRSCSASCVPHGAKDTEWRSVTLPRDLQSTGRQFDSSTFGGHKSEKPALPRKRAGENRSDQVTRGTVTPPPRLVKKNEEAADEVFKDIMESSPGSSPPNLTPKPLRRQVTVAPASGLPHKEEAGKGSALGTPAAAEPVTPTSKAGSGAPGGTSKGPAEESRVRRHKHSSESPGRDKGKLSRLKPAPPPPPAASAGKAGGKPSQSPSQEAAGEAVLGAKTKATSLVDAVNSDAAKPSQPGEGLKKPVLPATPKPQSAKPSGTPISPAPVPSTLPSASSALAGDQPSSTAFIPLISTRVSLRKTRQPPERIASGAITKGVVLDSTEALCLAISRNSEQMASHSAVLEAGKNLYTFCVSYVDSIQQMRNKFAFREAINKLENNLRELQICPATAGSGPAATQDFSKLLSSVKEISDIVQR

Compound	ΔTm [1]	ΔTm [2]	ΔTm [3]	ΔTm [4]	ΔTm [5]	ΔTm [6]
COc1ccc2c(O[C@@H]3C[C@H]4C(=O)N[C@]5(C(=O)NS(=O)(=O)C6(C)CC6)CC5/C=C\CCCCC[C@H](NC(=O)c5ccn(C)n5)C(=O)N4C3)cc(OC(C)C)nc2c1C (stereo not given in full)	-0.32 °C	-0.49 °C	-1.66 °C	-4.13 °C	-0.6 °C	-0.12 °C
Cc1[nH]c2c(N3CCCCC3)c(-c3ccccc3)nn2c(=O)c1-c1ccc(O)cc1	0.05 °C	0.91 °C	1.23 °C	-0.79 °C	0.43 °C	-0.38 °C
CN1Cc2nccc(-c3cn(C)nc3-c3ccc(F)cc3)c2C1=O	1.06 °C	0.02 °C	8 °C	-0.07 °C	0.37 °C	-0.11 °C
C[C@@H]1Cc2c([nH]c3ccccc23)[C@@H](c2c(F)cc(/C=C/C(=O)O)cc2F)N1CC(C)(C)F	-0.24 °C	-0.07 °C	0.64 °C	0 °C	0.55 °C	-0.16 °C
Cc1nn(-c2ccccc2)c(Nc2ccccc2C(=O)O)c1-c1cc2nccnc2c(F)c1F	-0.68 °C	0.56 °C	0.22 °C	1 °C	0.47 °C	0.69 °C
COc1cc2nc(C)nc(NC3(c4ccccc4)CC3)c2cc1OC	0.57 °C	0.41 °C	0.15 °C	-0.3 °C	0.33 °C	0.65 °C
CS(=O)(=O)c1cc(C2(NC(=O)c3cncc4c3cnn4-c3ccc(F)cc3)CC2)ccn1	0.11 °C	0.77 °C	0.73 °C	-0.04 °C	-0.47 °C	0.05 °C
Cc1cccc(-c2[nH]c(CNc3ccccc3F)nc2-c2ccc3ncnn3c2)n1	3.23 °C	0.92 °C	1.1 °C	-0.02 °C	0.92 °C	0.8 °C
Cc1cc(-c2cnc(N)c3c(-c4ccc5scnc5c4)csc23)n(C)n1	7.77 °C	-0.21 °C	0.67 °C	-0.81 °C	-0.07 °C	-0.03 °C
CC(C)(O)[C@H](F)CN1Cc2cc(NC(=O)c3cnn4cccnc34)c(N3CCOCC3)cc2C1=O	2.02 °C	-0.03 °C	0.59 °C	0.95 °C	0.46 °C	3.04 °C
O=C(O)CCn1c2c(c3ccccc31)C[C@H](NS(=O)(=O)c1ccc(F)cc1)CC2	1.15 °C	1.26 °C	0.09 °C	0.24 °C	0.28 °C	-0.02 °C
Clc1ccc(-c2nc3sccn3c2/C=N/OCc2ccc(Cl)c(Cl)c2)cc1	-0.76 °C	-0.94 °C	-2.09 °C	-0.83 °C	-0.15 °C	-1.05 °C
COc1ccccc1N1CCN(c2ncnc3c2cnn3-c2ccccc2)CC1	0.32 °C	-0.17 °C	0.84 °C	-0.28 °C	-0.07 °C	-0.16 °C
CC(C)c1cnn2c(NCc3ccccc3)cc(NCCCCCCN)nc12	-0.02 °C	1.03 °C	2.94 °C	-0.56 °C	0.38 °C	-1.2 °C
CCS(=O)(=O)c1ccc(OC)c(Nc2ncc(-c3cccc(F)c3)o2)c1	2.1 °C	0.14 °C	-0.13 °C	-1.15 °C	0.11 °C	0.2 °C
CN(C)[C@H]1CCc2nc(NC(=O)c3cccc(Cn4cc(-c5ccc(C#N)cc5)cn4)c3)sc2C1	0.14 °C	0.68 °C	0.36 °C	0.72 °C	0.35 °C	0.61 °C
Cc1ccc(NC(=O)c2ccc3c(c2)OCCO3)cc1NC(=O)c1ccc2nc(OCCN3CCCC3)ccc2c1	2.56 °C	1.06 °C	1.91 °C	0.36 °C	0.33 °C	-0.43 °C
CC1=C(C(=O)OCCO)[C@@H](c2ccc(C#N)cc2)NC(=O)N1c1cccc(C(F)(F)F)c1	-0.45 °C	-0.38 °C	0.44 °C	-0.19 °C	0.15 °C	-0.11 °C
CCC(F)(F)c1cc(N2CCC(S(C)(=O)=O)CC2)nc2sc(C(N)=O)c(N)c12	0.45 °C and 1.08 °C and 2.55 °C	0.38 °C and 0.74 °C and 0.49 °C	1.03 °C and 1.35 °C and 2.12 °C	0.35 °C and -0.21 °C and 1.09 °C	0.45 °C and 0.46 °C and 0.62 °C	0.98 °C and 0.42 °C and 1.33 °C
N=C(N)NCCC[C@H](NC(=O)C(c1ccccc1)c1ccccc1)C(=O)NCc1ccc(CNC(N)=O)cc1	-0.28 °C	0.46 °C	0.29 °C	-0.57 °C	0.19 °C	0.09 °C
C/C(=C\C(=O)Nc1ccccc1C(=O)O)c1ccc2ccccc2c1	-0.72 °C	-0.23 °C	0.09 °C	0 °C	0.8 °C	1.85 °C
Cc1c(NC(=O)COc2ccc(Cl)cc2C(=O)c2cc(F)cc(C(F)(F)F)c2)ccc(C(=O)O)c1F	-0.06 °C and 0.75 °C	0.5 °C and 0.58 °C	0.18 °C and 0.09 °C	1.73 °C and 2.32 °C	0.12 °C and 0.93 °C	-0.24 °C and -1.26 °C
COCc1nc2cnc3cc(-c4c(C)noc4C)c(OC[C@H]4CCNC4)cc3c2n1[C@H](C)c1ccccc1	0.08 °C	0.87 °C	0.07 °C	-0.83 °C	0.35 °C	-0.39 °C
N#Cc1ccc(C#CC[C@@H](C#N)NC(=O)[C@H]2CCCCN2)cc1F	-0.48 °C	-0.17 °C	0.45 °C	-0.17 °C	-0.62 °C	-0.01 °C
Cc1cc2c(cc(C(=O)N[C@H](CO)c3ccc(S(=O)(=O)CC(=O)O)cc3)n2C)c(Cl)c1Cl	1.12 °C	-0.15 °C	-1.41 °C	-0.78 °C	0.62 °C	3.77 °C
